Holding throughout (test): DAPPL (digital affinity profiling via proximity ligation, sequencing); 10 mM Tris-HCl pH 7.5, 50 mM NaCl, 1 mM DTT, 4% glycerol, room temperature, 30 min; GST-TFs on glutathione beads, 16-mer random dsDNA library, 0.1% formaldehyde crosslink after washing; high values mean tight binding
The target of one test is T1, FLI1 (Homo sapiens, UniProt Q01543 1-452).
T1 sequence: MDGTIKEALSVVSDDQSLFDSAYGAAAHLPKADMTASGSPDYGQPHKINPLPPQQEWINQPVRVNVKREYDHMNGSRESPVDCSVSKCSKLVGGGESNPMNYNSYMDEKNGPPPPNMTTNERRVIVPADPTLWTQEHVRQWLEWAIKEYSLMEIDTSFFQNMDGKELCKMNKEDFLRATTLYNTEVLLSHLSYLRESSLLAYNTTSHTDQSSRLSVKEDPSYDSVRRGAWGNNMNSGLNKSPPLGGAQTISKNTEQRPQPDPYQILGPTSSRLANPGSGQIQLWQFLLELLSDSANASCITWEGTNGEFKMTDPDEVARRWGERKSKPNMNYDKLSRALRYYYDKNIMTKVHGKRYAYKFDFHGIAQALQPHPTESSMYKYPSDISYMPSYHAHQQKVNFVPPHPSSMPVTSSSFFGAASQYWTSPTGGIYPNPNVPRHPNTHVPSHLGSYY
The conditions noted are these: protein: recombinant; tags: N-terminal GST; dsDNA, one strand shown. A digest of the protocol: (§1)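 Human transcription factors were made in yeast as GST fusions, captured on glutathione beads and barcoded with DNA. With a tag-only sample included, the pool was incubated with 200 nmole of a random double-stranded 16-mer DNA library in Tris/NaCl/DTT/glycerol buffer at room temperature for 30 min, then crosslinked with 0.1% formaldehyde after washing, ligated by proximity, amplified and sequenced. For binding signal, each hexamer's read frequency for a factor is divided by its frequency for the tag-only sample.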

The next test concerns the target T2, ELK1 (Homo sapiens, UniProt P19419 1-428).
T2 sequence: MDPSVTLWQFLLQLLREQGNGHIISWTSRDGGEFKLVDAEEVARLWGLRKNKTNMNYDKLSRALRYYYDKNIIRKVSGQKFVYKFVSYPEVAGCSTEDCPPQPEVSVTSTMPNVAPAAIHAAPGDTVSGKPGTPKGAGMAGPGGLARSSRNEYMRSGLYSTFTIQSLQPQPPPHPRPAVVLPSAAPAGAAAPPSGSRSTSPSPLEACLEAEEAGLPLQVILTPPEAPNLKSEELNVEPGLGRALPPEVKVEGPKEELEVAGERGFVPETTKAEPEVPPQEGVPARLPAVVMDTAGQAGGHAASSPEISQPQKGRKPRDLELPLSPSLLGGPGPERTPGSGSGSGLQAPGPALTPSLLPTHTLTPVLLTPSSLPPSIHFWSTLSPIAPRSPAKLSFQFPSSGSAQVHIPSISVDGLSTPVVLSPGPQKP
The conditions noted are these: protein: recombinant; tags: N-terminal GST; dsDNA, one strand shown. The gist of the method: as §1

A further test concerns the target T3, GABPA (Homo sapiens, UniProt Q06546 1-454).
T3 sequence: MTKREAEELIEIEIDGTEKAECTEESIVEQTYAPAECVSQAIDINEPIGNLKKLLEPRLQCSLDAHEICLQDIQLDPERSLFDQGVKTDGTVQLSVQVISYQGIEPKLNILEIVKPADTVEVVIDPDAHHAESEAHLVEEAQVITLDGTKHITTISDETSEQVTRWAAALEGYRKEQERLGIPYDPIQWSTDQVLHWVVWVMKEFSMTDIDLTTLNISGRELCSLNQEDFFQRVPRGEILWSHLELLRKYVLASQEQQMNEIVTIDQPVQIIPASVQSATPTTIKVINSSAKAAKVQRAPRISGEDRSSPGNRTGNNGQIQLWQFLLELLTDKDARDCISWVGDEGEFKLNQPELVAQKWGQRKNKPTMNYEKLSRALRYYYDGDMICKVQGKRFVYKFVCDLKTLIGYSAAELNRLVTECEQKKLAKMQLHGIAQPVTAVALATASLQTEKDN
The conditions noted are these: protein: recombinant; tags: N-terminal GST; dsDNA, one strand shown. A digest of the protocol:
as §1

In a further test the target is T4, ERG (Homo sapiens, UniProt P11308 1-479).
T4 sequence: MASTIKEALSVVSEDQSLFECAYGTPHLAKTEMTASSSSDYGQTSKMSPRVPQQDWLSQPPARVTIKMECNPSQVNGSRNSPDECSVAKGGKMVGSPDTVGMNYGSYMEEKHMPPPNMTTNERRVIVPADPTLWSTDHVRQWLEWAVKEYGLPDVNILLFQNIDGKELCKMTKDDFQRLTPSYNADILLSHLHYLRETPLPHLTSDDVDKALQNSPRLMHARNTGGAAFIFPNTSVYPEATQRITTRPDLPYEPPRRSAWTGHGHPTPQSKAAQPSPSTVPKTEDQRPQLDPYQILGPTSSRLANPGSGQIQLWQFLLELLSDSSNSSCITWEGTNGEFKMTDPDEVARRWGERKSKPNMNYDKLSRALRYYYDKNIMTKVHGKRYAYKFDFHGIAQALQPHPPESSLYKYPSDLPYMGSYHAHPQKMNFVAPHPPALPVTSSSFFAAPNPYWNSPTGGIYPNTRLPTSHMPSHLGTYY
The conditions noted are these: protein: recombinant; tags: N-terminal GST; dsDNA, one strand shown. A digest of the protocol:
as §1

Another test has as its target ELF1 (Homo sapiens, UniProt P32519 1-619). Particulars: protein: recombinant; tags: N-terminal GST; dsDNA, one strand shown. The gist of the method:
as §1

The next test addresses T5, EHF (Homo sapiens, UniProt Q9NZC4 1-300).
T5 sequence: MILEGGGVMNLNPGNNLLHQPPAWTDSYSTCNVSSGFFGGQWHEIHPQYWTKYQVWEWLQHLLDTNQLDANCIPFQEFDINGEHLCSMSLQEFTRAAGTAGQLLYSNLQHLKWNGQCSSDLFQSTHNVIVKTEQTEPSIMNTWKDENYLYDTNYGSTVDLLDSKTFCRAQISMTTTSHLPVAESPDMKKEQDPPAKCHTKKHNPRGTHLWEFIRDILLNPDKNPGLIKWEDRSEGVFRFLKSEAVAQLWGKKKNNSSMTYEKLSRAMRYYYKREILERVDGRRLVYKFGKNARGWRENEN
The conditions noted are these: protein: recombinant; tags: N-terminal GST; dsDNA, one strand shown. A digest of the protocol:
as §1

For another test, the target named is SPI1 (Homo sapiens, UniProt P17947 1-270). The conditions noted are these: protein: recombinant; tags: N-terminal GST; dsDNA, one strand shown. The gist of the method: as §1
The target in the next test is SPIB (Homo sapiens, UniProt Q01892 1-262). The conditions noted are these: protein: recombinant; tags: N-terminal GST; dsDNA, one strand shown. The gist of the method: as §1
Sequence of SPIB (Q01892 whole entry): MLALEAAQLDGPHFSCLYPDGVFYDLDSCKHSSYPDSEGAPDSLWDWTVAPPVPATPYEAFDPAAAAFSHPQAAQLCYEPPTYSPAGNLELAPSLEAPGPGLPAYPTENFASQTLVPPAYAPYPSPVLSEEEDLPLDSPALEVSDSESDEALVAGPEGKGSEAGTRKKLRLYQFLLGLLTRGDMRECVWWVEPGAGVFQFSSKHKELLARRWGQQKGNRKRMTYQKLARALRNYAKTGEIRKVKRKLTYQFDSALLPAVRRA
The next test has as its target T6, ELK3 (Homo sapiens, UniProt P41970 1-407).
T6 sequence: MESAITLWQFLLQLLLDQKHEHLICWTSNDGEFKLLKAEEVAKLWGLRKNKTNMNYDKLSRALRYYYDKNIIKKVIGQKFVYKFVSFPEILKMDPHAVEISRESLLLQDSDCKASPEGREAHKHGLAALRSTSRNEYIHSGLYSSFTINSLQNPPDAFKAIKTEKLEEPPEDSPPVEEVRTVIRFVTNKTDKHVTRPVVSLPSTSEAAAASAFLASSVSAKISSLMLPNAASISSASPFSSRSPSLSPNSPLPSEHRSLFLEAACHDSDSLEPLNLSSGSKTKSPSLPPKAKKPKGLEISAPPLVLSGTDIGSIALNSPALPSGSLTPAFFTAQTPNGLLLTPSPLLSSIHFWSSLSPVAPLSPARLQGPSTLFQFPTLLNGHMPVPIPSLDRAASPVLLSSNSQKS
The conditions noted are these: protein: recombinant; tags: N-terminal GST; dsDNA, one strand shown. The gist of the method:
as §1

The target of the next test is T7, FEV (Homo sapiens, UniProt Q99581 1-238).
T7 sequence: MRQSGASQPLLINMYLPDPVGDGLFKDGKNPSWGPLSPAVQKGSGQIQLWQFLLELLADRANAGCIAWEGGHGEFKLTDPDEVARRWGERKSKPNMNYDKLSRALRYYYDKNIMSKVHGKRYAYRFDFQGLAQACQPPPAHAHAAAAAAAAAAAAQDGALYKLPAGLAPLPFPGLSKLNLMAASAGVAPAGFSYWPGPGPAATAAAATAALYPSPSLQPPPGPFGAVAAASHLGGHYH
Particulars: protein: recombinant; tags: N-terminal GST; dsDNA, one strand shown. A digest of the protocol: as §1

The target in a further test is ETV5 (Homo sapiens, UniProt P41161 1-510). The conditions noted are these: protein: recombinant; tags: N-terminal GST; dsDNA, one strand shown. A digest of the protocol:
as §1

A further test concerns the target HSF1 (Homo sapiens, UniProt Q00613 1-529). Particulars: protein: recombinant; tags: N-terminal GST; chain copies: 3; dsDNA, one strand shown. The gist of the method:
as §1

The target of the next test is T8, SPIC (Homo sapiens, UniProt Q8N5J4 1-248).
T8 sequence: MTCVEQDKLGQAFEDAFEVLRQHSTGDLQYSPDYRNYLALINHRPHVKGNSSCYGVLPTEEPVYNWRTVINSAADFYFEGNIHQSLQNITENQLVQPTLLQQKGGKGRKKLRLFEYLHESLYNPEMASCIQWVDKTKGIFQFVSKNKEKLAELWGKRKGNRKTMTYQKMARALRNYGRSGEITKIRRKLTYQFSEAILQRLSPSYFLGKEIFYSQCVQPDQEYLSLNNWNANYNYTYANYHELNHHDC
Particulars: protein: recombinant; tags: N-terminal GST; dsDNA, one strand shown. A digest of the protocol: as §1

Another test addresses ELF4 (Homo sapiens, UniProt Q99607 1-663). The conditions noted are these: protein: recombinant; tags: N-terminal GST; dsDNA, one strand shown. A digest of the protocol:
as §1

The target in another test is T9, ELK4 (Homo sapiens, UniProt P28324-2 1-405).
T9 sequence: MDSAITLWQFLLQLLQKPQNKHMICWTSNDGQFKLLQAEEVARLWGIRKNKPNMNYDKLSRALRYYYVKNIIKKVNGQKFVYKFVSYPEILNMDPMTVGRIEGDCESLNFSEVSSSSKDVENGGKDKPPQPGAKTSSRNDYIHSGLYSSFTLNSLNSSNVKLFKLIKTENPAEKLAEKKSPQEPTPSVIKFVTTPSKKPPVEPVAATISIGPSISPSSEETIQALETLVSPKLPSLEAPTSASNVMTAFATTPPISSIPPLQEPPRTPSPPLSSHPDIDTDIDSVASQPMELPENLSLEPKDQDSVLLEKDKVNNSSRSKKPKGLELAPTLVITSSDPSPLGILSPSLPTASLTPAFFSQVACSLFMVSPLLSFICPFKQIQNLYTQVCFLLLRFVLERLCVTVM
The conditions noted are these: protein: recombinant; tags: N-terminal GST; dsDNA, one strand shown. The gist of the method:
as §1

The next test addresses T10, ETV2 (Homo sapiens, UniProt O00321 1-342).
T10 sequence: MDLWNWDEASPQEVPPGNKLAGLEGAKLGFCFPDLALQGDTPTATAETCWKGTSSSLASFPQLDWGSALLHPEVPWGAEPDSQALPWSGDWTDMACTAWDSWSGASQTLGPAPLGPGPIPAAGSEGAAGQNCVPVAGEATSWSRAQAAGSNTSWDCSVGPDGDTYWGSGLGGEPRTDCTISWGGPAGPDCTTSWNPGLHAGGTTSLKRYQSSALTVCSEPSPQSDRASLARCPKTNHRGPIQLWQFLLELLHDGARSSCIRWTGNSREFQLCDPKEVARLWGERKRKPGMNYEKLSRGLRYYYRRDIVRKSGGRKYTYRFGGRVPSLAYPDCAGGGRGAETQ
Particulars: protein: recombinant; tags: N-terminal GST; dsDNA, one strand shown. The gist of the method:
as §1

For another test, the target named is T11, ELF3 (Homo sapiens, UniProt P78545 1-371).
T11 sequence: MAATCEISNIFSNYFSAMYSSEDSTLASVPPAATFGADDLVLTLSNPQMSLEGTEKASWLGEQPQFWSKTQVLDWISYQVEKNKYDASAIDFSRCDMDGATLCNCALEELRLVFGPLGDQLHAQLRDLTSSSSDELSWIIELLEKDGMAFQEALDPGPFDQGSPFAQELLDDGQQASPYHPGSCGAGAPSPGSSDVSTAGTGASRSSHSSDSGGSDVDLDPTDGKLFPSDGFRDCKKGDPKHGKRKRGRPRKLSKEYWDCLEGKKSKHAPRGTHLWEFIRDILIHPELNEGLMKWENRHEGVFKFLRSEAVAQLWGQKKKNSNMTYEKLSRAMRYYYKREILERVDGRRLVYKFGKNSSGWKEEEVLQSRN
Particulars: protein: recombinant; tags: N-terminal GST; dsDNA, one strand shown. A digest of the protocol: as §1

A further test addresses CRX (Homo sapiens, UniProt O43186 1-299). The conditions noted are these: protein: recombinant; tags: N-terminal GST; dsDNA, one strand shown. The gist of the method: as §1
For the next test, the target named is ETV1 (Homo sapiens, UniProt P50549 1-477). The conditions noted are these: protein: recombinant; tags: N-terminal GST; dsDNA, one strand shown. The gist of the method:
as §1

This passage reports binding signal results from paper PMC7862700, “An all-to-all approach to the identification of sequence-specific readers for epigenetic DNA modifications on cytosine”.

Sequence of ELF1 (P32519 whole entry): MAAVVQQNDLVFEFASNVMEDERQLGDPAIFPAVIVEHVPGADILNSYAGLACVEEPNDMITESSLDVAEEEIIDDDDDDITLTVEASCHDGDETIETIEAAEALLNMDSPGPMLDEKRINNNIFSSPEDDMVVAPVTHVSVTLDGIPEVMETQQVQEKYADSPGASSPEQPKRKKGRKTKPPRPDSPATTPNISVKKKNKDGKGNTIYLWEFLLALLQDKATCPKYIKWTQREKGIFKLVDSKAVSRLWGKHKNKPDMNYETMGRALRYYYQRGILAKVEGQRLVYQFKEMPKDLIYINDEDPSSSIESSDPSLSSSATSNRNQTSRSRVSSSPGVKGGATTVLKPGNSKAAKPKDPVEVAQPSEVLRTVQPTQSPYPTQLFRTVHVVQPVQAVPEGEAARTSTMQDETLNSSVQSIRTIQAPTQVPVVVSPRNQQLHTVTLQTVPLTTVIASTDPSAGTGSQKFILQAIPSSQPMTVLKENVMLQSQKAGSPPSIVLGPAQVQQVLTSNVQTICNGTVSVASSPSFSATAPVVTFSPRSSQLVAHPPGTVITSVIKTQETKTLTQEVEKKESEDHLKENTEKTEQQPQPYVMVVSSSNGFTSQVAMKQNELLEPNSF
Sequence of CRX (O43186 whole entry): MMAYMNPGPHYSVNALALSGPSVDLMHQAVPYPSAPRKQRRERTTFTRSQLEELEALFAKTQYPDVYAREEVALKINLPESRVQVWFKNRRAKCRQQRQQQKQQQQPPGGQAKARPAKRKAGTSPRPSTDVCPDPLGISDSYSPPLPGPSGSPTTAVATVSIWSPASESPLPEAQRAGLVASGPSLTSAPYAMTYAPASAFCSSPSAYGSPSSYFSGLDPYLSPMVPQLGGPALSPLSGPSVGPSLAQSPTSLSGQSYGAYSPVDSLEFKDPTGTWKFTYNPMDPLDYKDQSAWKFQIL
Sequence of ELF4 (Q99607 whole entry): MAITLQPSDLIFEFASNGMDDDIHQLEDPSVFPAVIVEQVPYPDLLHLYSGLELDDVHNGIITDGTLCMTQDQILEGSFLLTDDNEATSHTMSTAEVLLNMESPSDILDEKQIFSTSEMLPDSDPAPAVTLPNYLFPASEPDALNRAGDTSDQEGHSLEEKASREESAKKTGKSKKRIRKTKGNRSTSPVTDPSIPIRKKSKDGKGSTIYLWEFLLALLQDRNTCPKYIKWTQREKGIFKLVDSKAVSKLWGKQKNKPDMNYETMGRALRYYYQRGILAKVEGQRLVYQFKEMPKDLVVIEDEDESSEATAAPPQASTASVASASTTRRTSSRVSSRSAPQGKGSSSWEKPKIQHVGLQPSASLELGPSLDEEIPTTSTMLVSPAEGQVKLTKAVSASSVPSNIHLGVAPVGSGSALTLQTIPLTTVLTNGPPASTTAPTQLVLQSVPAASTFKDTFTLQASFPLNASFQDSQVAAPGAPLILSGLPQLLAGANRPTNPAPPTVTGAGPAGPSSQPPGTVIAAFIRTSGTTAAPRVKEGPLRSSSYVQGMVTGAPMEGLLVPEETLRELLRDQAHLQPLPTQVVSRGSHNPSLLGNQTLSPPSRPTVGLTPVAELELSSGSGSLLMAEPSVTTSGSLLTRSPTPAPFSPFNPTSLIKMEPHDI
Sequence of HSF1 (Q00613 whole entry): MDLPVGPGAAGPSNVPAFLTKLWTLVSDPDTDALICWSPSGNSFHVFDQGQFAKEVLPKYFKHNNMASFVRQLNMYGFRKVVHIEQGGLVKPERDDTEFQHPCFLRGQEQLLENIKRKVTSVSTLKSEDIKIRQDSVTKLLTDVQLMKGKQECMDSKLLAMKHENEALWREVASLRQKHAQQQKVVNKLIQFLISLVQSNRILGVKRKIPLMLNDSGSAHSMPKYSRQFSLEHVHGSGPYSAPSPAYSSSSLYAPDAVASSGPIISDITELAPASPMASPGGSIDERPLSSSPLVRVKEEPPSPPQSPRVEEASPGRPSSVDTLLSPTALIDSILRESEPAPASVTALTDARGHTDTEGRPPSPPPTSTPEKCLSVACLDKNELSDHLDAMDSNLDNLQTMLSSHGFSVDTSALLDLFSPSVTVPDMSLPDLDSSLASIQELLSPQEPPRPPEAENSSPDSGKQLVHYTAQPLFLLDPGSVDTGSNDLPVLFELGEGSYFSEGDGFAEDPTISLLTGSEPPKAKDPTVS
Sequence of ETV1 (P50549 whole entry): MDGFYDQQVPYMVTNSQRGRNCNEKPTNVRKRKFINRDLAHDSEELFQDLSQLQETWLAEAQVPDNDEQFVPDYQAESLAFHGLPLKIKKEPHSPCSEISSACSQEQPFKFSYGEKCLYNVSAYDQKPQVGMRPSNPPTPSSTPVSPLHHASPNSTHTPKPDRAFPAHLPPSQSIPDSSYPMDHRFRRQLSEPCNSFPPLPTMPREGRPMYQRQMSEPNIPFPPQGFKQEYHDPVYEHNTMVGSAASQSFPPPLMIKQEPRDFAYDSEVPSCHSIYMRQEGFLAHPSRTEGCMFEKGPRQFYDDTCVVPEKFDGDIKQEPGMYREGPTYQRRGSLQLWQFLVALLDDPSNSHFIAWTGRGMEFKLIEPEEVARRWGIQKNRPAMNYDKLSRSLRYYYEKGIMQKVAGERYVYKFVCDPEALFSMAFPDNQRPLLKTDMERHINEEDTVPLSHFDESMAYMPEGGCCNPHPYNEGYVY
Sequence of ETV5 (P41161 whole entry): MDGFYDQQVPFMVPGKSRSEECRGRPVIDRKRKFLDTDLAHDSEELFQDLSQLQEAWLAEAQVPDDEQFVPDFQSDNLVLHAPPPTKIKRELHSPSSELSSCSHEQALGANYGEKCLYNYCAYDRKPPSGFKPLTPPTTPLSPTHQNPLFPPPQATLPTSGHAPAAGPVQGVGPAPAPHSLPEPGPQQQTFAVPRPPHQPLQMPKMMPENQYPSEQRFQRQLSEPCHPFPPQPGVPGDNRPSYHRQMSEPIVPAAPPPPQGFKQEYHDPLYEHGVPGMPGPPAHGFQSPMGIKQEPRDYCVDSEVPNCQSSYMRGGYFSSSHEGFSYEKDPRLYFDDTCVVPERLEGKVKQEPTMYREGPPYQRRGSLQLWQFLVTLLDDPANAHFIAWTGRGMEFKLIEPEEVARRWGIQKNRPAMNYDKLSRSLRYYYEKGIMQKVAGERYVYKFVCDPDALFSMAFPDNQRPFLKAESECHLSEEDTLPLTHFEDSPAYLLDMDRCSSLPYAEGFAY

Regarding CGACCT, the binding signal in the test with FLI1 is 1.44 fold enrichment (6-mer frequency, TF over GST control); with ELK1, 1.44 fold enrichment (6-mer frequency, TF over GST control); in the test with GABPA, 1.54 fold enrichment (6-mer frequency, TF over GST control); with ERG it was 1.46 fold enrichment (6-mer frequency, TF over GST control); in the test with ELF1, 1.6 fold enrichment (6-mer frequency, TF over GST control); in the test with EHF, 1.39 fold enrichment (6-mer frequency, TF over GST control). For the same sequence, the binding signal is 1.4 fold enrichment (6-mer frequency, TF over GST control) with SPI1; 1.63 fold enrichment (6-mer frequency, TF over GST control) in the test with SPIB; 1.7 fold enrichment (6-mer frequency, TF over GST control) with ELK3; 1.59 fold enrichment (6-mer frequency, TF over GST control) with FEV; 1.61 fold enrichment (6-mer frequency, TF over GST control) with ETV5; 1.35 fold enrichment (6-mer frequency, TF over GST control) in the test with HSF1. Moreover, the binding signal is 1.41 fold enrichment (6-mer frequency, TF over GST control) with SPIC; 1.61 fold enrichment (6-mer frequency, TF over GST control) with ELF4; 1.56 fold enrichment (6-mer frequency, TF over GST control) with ELK4; 1.73 fold enrichment (6-mer frequency, TF over GST control) in the test with ETV2; 1.45 fold enrichment (6-mer frequency, TF over GST control) with ELF3; 1.21 fold enrichment (6-mer frequency, TF over GST control) with CRX. In addition, the binding signal with ETV1 is 1.55 fold enrichment (6-mer frequency, TF over GST control).
